IL1B secr inh = inhibitors of inflammasome signaling (IL-1 beta secretion); THP-1 LPS/ATP IL-1B secretion, AlphaLISA, 16 h; hits give low values; activity change, % at 57.5 µM; 360,000 compounds, 4.7% hits; AID 743279; in the data active means activity change below about -50%; inconclusive means mostly about -30% to -49%; further: on the % scale 0 is the no-effect control and ±100 the full control effect
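Secreted IL-1B measured by AlphaLISA bead assay after 16 h compound exposure of THP-1 cells; compounds (final up to 57.5 uM) added 1 h before LPS (250 ng/mL) and ATP (1.25 mM) stimulation; lower signal means less secretion.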
DRD3 antagonist = D3 dopamine receptor (human) antagonism | max response, negative = inhibition, % | 360,000 compounds, 2.5% hits | D3R cells, DiscoveRx beta-arrestin luminescence, antagonist mode; hits give low values; in the data active means max response below about -50%; inconclusive means no clear call, values can overlap the other calls; further: on the % scale 0 is the no-effect control and ±100 the full control effect
Target sequence (P35462 whole entry, looked up): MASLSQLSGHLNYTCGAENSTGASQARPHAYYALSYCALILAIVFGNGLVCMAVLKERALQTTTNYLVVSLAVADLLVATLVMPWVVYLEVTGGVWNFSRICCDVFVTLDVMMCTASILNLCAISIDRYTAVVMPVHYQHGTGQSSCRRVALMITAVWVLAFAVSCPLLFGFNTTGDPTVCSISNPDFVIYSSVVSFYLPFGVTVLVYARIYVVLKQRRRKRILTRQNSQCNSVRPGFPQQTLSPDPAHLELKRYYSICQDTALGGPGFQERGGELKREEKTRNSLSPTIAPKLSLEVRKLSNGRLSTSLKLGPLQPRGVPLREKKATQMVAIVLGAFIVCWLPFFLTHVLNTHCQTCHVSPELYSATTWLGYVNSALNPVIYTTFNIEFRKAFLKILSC
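Cells expressing the human receptor were seeded at 1500 cells/well, incubated overnight at 37 degrees C in 5% CO2, then exposed to library compounds with dopamine controls for 90 minutes at 37 degrees C before luminescent detection.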
DT40 TDP1 CPT = growth inhibition of DT40 Tdp1-/-;hTDP1 cells with camptothecin (screen for TDP1 inhibitors); chicken DT40 Tdp1-/-;hTDP1 cells + 20 nM CPT, ATP luminescence, 48 h; Potency, µM (highest dose often 46.2 µM), for the others: top-dose activity change, negative = growth inhibition, hits mostly inhibitors; 420,000 compounds, 12% hits; further: potency means the concentration at half of the fitted maximal effect; on the % scale 0 is the no-effect control and ±100 the full control effect; nearly all actives have a fitted effect of over 55% in size
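Chicken DT40 Tdp1-/- cells stably complemented with human TDP1 were seeded at 400 cells/well in medium containing 20 nM camptothecin, exposed to pin-transferred compounds, and grown at 37 °C for at least 48 hr. Viability was read as ATP luminescence.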
ClpP mod = qHTS Assay for Activators of ClpP; ATP-dependent Clp protease proteolytic subunit (Bacillus subtilis (strain 168)), P80244; purified B. subtilis ClpP, FRET peptide cleavage, 20 min; Potency, µM (titrated, usually from 57.5 µM), inactives show at the highest dose activity change, negative = active; 340,000 compounds, 1.9% hits; active means well fitted falling curve with a large enough effect; inconclusive means small, poorly fitted or top-dose-only effect; inactive means no such curve, though single readings can be large or run the other way; further: potency means the concentration at half of the fitted maximal effect; the source files actives as falling curves though it sought activators and does not explain the sign; nearly all actives have a fitted effect of over 65% in size
Target sequence (P80244 whole entry, looked up): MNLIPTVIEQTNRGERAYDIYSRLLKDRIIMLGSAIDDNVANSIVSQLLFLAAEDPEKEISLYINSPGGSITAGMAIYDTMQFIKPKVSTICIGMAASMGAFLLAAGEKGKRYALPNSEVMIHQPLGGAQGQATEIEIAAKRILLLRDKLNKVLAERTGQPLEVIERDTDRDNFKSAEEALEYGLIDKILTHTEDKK
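Purified B. subtilis ClpP, 10 microg/mL final in Tris/HCl pH8 with KCl, BSA, glycerol and Tween-20, cleaved an Abz/nitrotyrosine-quenched decapeptide. Fluorescence (ex 320, em 430) was read at 0 and 20 min at room temperature. Delta was normalized to 5.8 microM ADEP and DMSO/no-enzyme controls.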
D3 ag = D3 dopamine receptor (human) agonism | P35462 | D3R DiscoveRx beta-arrestin cells, luminescence, 90 min | max activation, % | 410,000 compounds, 0.58% hits | AID 652048; in the data active means max activation above about 30%; further: 0% is about no effect
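Cells at 1500/well, incubated overnight, then treated with pinned compounds (dopamine as control) for 90 min at 37 degrees C. DiscoveRx reagent added for 30 - 60 minutes at room temperature; luminescence read.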
DT40 TDP1 no CPT = qHTS for Inhibitors of human tyrosyl-DNA phosphodiesterase 1 (TDP1): qHTS in cells in absence of CPT. 420,000 compounds, 15% hits. Potency, µM (titrated, usually from 46.2 µM), without a hit: at the highest dose activity change, negative = growth inhibition, most hits filed as inhibitors. DT40 Tdp1-/- hTDP1 cells, no CPT, ATP luminescence, 48 h; further: potency means the concentration at half of the fitted maximal effect; on the % scale 0 is the no-effect control and ±100 the full control effect; nearly all actives have a fitted effect of over 55% in size
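Readout: luminescence from CellTiter-Glo after 30 min in the dark at RT. Cells: DT40 Tdp1-/- with stable hTDP1, 400/well. Exposure: compounds alone, ≥48 hr, 37 °C.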
* = called active by the depositor. Hits are enriched below; roughly 21% of the tested compounds scored in any of these assays. Unless noted, the call rests on the fitted dose curve; in most records, active means well fitted inhibition curve with a large enough effect; inconclusive means small, poorly fitted or top-dose-only effect; inactive means flat fitted curve, though single readings scatter.

Results for CCOc1cc(/C=C/C(=O)c2ccc3c(c2)OCCO3)ccc1OCC(=O)N(C)C ?
IL1B secr inh: -104*; DRD3 antagonist: -5; DT40 TDP1 CPT: -95%; D3 ag: 2; DT40 TDP1 no CPT: 23µM*

How did Cc1cc(NC(=O)/C(C#N)=C/c2ccc(-c3cccc(C(F)(F)F)c3)o2)n(-c2ccccc2)n1 do in these assays?
IL1B secr inh: 0; DRD3 antagonist: -7; DT40 TDP1 CPT: -26%; ClpP mod: -4%; D3 ag: 3; DT40 TDP1 no CPT: inconclusive

What do the screens show for `Cn1ncc(C(=O)N=S(C)(=O)c2ccccc2)c1[N+](=O)[O-]` (stereo not drawn)?
IL1B secr inh: 1; DRD3 antagonist: 5; DT40 TDP1 CPT: -12%; ClpP mod: 2%; D3 ag: -13; DT40 TDP1 no CPT: -3%

What do the screens show for `CC1(c2nnc(Cc3ccccc3)o2)CC(c2ccc([N+](=O)[O-])cc2)=NO1` (stereo not drawn)?
IL1B secr inh: -4; DRD3 antagonist: inconclusive; DT40 TDP1 CPT: -43%; ClpP mod: 0%; D3 ag: -21; DT40 TDP1 no CPT: inconclusive

What do the screens show for `O=C(COC(=O)c1cnc(Cl)c(Cl)c1)NC1CCCC1`?
IL1B secr inh: inconclusive; DRD3 antagonist: -26; DT40 TDP1 CPT: -2%; ClpP mod: -2%; D3 ag: -10; DT40 TDP1 no CPT: -23%

Results for CCOC(=O)C1=C(C)N=C2c3ccccc3C(=O)C2C1c1ccc(C)cc1 (stereo not drawn) ?
IL1B secr inh: 10; DRD3 antagonist: -4; DT40 TDP1 CPT: inconclusive; ClpP mod: -2%; D3 ag: 0; DT40 TDP1 no CPT: inconclusive

What do the screens show for `Cn1c(=O)n(C)c2cc(N3CCCCC3)c(NC(=O)c3ccc(C(C)(C)C)cc3)cc21`?
DT40 TDP1 CPT: inconclusive; ClpP mod: -1%; D3 ag: -3; DT40 TDP1 no CPT: inconclusive

What do the screens show for `CCOC(=O)CC1C(=O)NCCN1C(=O)c1ccc(Cl)c(Cl)c1` (stereo not drawn)?
IL1B secr inh: 0; DRD3 antagonist: -4; DT40 TDP1 CPT: 10%; D3 ag: -3; DT40 TDP1 no CPT: -1%

What do the screens show for `Cc1ccc(-c2cc(C(=O)Nc3c(C)n(C)n(-c4ccccc4)c3=O)c3ccccc3n2)cc1`?
IL1B secr inh: -5; DRD3 antagonist: 25; DT40 TDP1 CPT: inconclusive; ClpP mod: -5%; D3 ag: 0; DT40 TDP1 no CPT: inconclusive

What do the screens show for `Cc1c(C(=O)c2ccc3c(c2)OCO3)ccc2c1OCO2`?
IL1B secr inh: 29; DRD3 antagonist: 6; DT40 TDP1 CPT: inconclusive; ClpP mod: 0%; D3 ag: 2; DT40 TDP1 no CPT: inconclusive

Results for Cc1ccc(CCNS(=O)(=O)c2ccc3c(c2)NC(=O)C(C)C(=O)N3)cc1 (stereo not drawn) ?
IL1B secr inh: 15; DRD3 antagonist: 1; DT40 TDP1 CPT: -22%; ClpP mod: 1%; D3 ag: 4; DT40 TDP1 no CPT: 23µM*

What do the screens show for `CCOc1ccc(NC(=O)CSc2nc3ccccc3nc2N2CC(C)OC(C)C2)cc1` (stereo not drawn)?
IL1B secr inh: -6; DRD3 antagonist: 11; DT40 TDP1 CPT: 23µM*; ClpP mod: -25%; D3 ag: -1; DT40 TDP1 no CPT: 10µM*

How did O=c1c2ccccc2nnn1CSc1nnc(-c2cccs2)n1Cc1ccccc1 do in these assays?
IL1B secr inh: inconclusive; DRD3 antagonist: 7; DT40 TDP1 CPT: 29µM*; ClpP mod: -1%; D3 ag: 1; DT40 TDP1 no CPT: 23µM*

How did COc1cc(C(CC(=O)Nc2ccc(C)c(F)c2)N2Cc3ccccc3C2=O)cc(OC)c1OC (stereo not drawn) do in these assays?
DT40 TDP1 CPT: -5%; ClpP mod: 5%; D3 ag: 4; DT40 TDP1 no CPT: -2%

How did COc1ccc(S(=O)(=O)N(Cc2ccccc2)Cc2nc3ccccc3c(=O)[nH]2)cc1 do in these assays?
IL1B secr inh: 2; DRD3 antagonist: 2; DT40 TDP1 CPT: 4.6µM*; ClpP mod: -3%; D3 ag: -2; DT40 TDP1 no CPT: 5.2µM*

Results for O=C(COC(=O)C1CCC1)NCc1ccccc1 ?
IL1B secr inh: 7; DRD3 antagonist: 5; DT40 TDP1 CPT: 1%; ClpP mod: -5%; D3 ag: 4; DT40 TDP1 no CPT: -14%

Results for CSc1ncc(Cl)c(C(=O)Nc2nnc(SC)s2)n1 ?
IL1B secr inh: 0; DRD3 antagonist: -3; DT40 TDP1 CPT: 0%; ClpP mod: -1%; D3 ag: 9; DT40 TDP1 no CPT: -5%

How did CC1CCN(C(=O)CSc2nnc3ccc(-c4cccnc4)nn23)CC1 do in these assays?
IL1B secr inh: -57*; DRD3 antagonist: 14; DT40 TDP1 CPT: 1%; ClpP mod: -1%; D3 ag: 6; DT40 TDP1 no CPT: -25%

What do the screens show for `CC1(C)CC(=O)C2=C(C1)OC(N)=C(C#N)C2c1ccccc1[N+](=O)[O-]` (stereo not drawn)?
IL1B secr inh: 5; DRD3 antagonist: 5; DT40 TDP1 CPT: 21µM*; D3 ag: 0; DT40 TDP1 no CPT: inconclusive

What do the screens show for `O=C(COC(=O)c1c[nH]c2ccccc12)Nc1ccc(F)cc1`?
IL1B secr inh: -10; DRD3 antagonist: -27; DT40 TDP1 CPT: -18%; ClpP mod: -2%; D3 ag: 2; DT40 TDP1 no CPT: -10%

How did O=C(Nc1c(-c2ccc3c(c2)OCO3)[nH][nH]c1=O)c1ccc2c(c1)OCO2 do in these assays?
IL1B secr inh: 5; DRD3 antagonist: -78*; DT40 TDP1 CPT: -8%; ClpP mod: -9%; D3 ag: -8; DT40 TDP1 no CPT: -17%

How did Cc1cc(C(=O)Nc2nc(-c3ccccn3)cs2)ccc1[N+](=O)[O-] do in these assays?
IL1B secr inh: 107; DRD3 antagonist: inconclusive; DT40 TDP1 CPT: 2.3µM*; D3 ag: 7; DT40 TDP1 no CPT: 2.9µM*

What do the screens show for `Cc1ccc(CNC(=O)c2cnn(-c3cccc(C)c3)c2C2CCN(C(=O)OC(C)(C)C)CC2)cc1`?
DT40 TDP1 CPT: 16µM*; ClpP mod: -10%; D3 ag: 0; DT40 TDP1 no CPT: 23µM*

Results for COc1ccc(Cl)cc1NC(=O)Nc1ccccc1C(N)=O ?
IL1B secr inh: 20; DRD3 antagonist: -5; DT40 TDP1 CPT: 18µM*; ClpP mod: -2%; D3 ag: -4; DT40 TDP1 no CPT: 8.2µM*

What do the screens show for `CCCCC[C@@H](C)N1C[C@@H](COCc2ccccc2)Oc2cc(N3CCC[C@H]3CO)ccc2S1(=O)=O`?
IL1B secr inh: 0; DRD3 antagonist: 45; DT40 TDP1 CPT: inconclusive; ClpP mod: inconclusive; D3 ag: 18; DT40 TDP1 no CPT: inconclusive

From PubChem
